Test results as given in PubChem BioAssay AID720700 (The Scripps Research Institute Molecular Screening Center, 2013).
The whole screen tested about 370,000 compounds, of which about 3,100 (0.84%) were called active. No stated cut-off is given here; in the data, active means inhibition above about 9.5%; inactive means the rest. The entries come from a sample that favours actives as a whole.

Target: 1-phosphatidylinositol 4,5-bisphosphate phosphodiesterase gamma-1 (Homo sapiens) (UniProt P19174)
Sequence (P19174 whole entry, looked up): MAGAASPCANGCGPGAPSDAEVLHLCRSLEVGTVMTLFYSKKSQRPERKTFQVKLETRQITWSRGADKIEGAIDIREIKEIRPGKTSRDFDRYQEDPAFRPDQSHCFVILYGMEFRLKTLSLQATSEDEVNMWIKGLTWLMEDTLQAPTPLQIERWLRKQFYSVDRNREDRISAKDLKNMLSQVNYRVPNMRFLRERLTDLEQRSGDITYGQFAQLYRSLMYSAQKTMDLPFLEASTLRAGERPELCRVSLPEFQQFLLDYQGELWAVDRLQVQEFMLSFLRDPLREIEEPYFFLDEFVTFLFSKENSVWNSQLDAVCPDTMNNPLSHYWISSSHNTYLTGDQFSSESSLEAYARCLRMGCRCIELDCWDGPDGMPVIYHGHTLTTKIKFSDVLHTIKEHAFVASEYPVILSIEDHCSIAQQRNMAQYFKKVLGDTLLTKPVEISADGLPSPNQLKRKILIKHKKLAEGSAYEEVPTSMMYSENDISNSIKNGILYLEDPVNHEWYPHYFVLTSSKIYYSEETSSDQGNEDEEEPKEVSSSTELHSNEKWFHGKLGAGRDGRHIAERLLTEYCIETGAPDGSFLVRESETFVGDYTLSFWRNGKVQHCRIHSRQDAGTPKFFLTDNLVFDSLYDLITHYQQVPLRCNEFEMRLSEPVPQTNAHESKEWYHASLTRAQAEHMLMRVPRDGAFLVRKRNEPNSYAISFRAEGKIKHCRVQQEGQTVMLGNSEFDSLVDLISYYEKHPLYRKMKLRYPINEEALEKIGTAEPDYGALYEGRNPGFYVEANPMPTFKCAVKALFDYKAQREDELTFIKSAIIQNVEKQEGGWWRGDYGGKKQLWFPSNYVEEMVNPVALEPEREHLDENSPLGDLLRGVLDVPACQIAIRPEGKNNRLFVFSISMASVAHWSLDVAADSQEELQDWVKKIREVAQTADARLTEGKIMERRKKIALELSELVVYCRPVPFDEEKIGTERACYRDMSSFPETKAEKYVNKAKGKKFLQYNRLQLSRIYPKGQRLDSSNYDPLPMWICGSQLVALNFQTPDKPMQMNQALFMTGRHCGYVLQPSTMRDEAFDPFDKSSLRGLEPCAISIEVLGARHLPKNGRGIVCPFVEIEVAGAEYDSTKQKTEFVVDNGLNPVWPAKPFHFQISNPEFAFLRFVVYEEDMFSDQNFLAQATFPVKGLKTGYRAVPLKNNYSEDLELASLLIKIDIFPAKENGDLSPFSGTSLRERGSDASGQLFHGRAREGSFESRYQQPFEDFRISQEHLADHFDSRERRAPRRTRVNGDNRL
Experiment: blockers of human PLCG1 activity – biochemical, fluorescence, purified enzyme, primary screen (AID 720700)
Details: purified PLC-gamma1, fluorogenic substrate, at 12.2 µM, hits give high values

inhibition, inactive:
O=C(NCc1ccccc1)[C@@H]1CCCN1C(=O)[C@H]1CCCN1C(=O)c1cccc(Cl)c1 0.25%
C[C@@H](NC(=O)c1ccccc1OCC(=O)Nc1ccc(I)cc1)C(=O)N(C)Cc1ccccc1 -0.29%
CCOc1ccc(S(=O)(=O)NCCC(=O)NCC2CCCO2)cc1 (configuration not stated) 2.41%
O=C(CCCCCN1C(=O)C2C3C=CC(C3)C2C1=O)Nc1ccccc1 (configuration not stated) 4.2%
O=c1c2ccccc2c(-c2ccccc2)nn1-c1ccccn1 2.78%
Cc1c(C(C)c2ccccc2O)[nH]c2ccccc12 (configuration not stated) -4.04%
COc1ccc(CNC(=O)COC(=O)CCS(=O)(=O)c2ccc(C)cc2)cc1OC 0.41%
O=C1[C@H]2[C@@H](c3ccc(Cl)cc3)N3C(=O)N(c4cccc(F)c4)C(=O)[C@@]3(Cc3ccccc3)[C@H]2C(=O)N1C1CCCCC1 -2.34%
CN1[C@H](Cc2ccccc2)COc2cccc(N3CCSCC3)c2S1(=O)=O -5.49%
CC(C)(C)OC(=O)NCCc1ccccc1/C=C/S(=O)(=O)NCc1ccc(F)cc1 -0.15%
Cc1ccc(-c2nnc(SCC(=O)Nc3ccc(Oc4ccccc4)cc3)n2Cc2ccco2)cc1 -3.01%
C=CCN1C(=O)[C@@H](CC(=O)N2CCN(C(=O)c3ccco3)CC2)[C@]2(C(=O)OC)CCCCC=C12 -0.31%
COc1ccc(-n2ncc3c2CC(C)(C)CC3NC(=O)CCc2c(C)nn(C)c2C)cc1 (configuration not stated) 2.97%
Fc1ccc(OCc2nn3c(Cn4nnc5ccccc54)nnc3s2)cc1 -2.02%
O=C(N1CCOCC1)N1CC[C@H]2[C@H](CCCN2Cc2ccc(F)cc2)C1 -1.67%
O=S1(=O)c2c(cccc2N2CCSCC2)Oc2ccccc2CN1Cc1cn(Cc2ccc(F)cc2)nn1 -5.24%
COC(=O)[C@@]12CCCCC=C1N(CCc1ccc(Cl)cc1)C(=O)[C@H]2CC(=O)NCc1ccc(OC)c(OC)c1 2.08%
C[C@H]1CCC/C=C/C(=O)c2c(O)cc(O)cc2CC(=O)O1 -3.4%
COc1ccc(/C=C2\CC3(OC(C)=O)CCCN2C3)cc1 (configuration not stated) 0.44%
CCC(CO)Nc1cccc2c1S(=O)(=O)N(Cc1cn(Cc3ccccc3C(F)(F)F)nn1)Cc1ccccc1O2 (configuration not stated) -5.47%
O=C(NCc1cccnc1)c1cc(C2CCCN(C(=O)CCCc3ccccc3)C2)on1 (configuration not stated) 3.28%
Cc1ccc(Cn2cc(CN3[C@@H](C)COc4cc(Br)ccc4S3(=O)=O)nn2)cc1 0.13%
Cc1cc(C)cc(NS(=O)(=O)c2ccc(Oc3ncc(C(F)(F)F)cc3Cl)cc2)c1 -1.75%
CCCCn1c(CN2CCN(CCO)CC2)nc2ccccc21 0.96%
O=C(OCC(=O)N1CCN(c2ccccc2)CC1)c1ccc([N+](=O)[O-])s1 -1.31%
COC(=O)[C@]12C[C@H](CC(=O)NCc3ccccc3)C(=O)N(CCc3ccc(OC)c(OC)c3)C1=C[C@H](C(C)(C)C)O[C@@H]2C 1.65%
COC(=O)C1CN(Cc2cn(Cc3ccc(F)cc3)nn2)CCS(=O)(=O)N1Cc1ccc(Cl)cc1 (configuration not stated) 0.64%
O=C(Cn1nnc2ccccc2c1=O)NCc1ccc(Cl)cc1 6.08%
CSc1ccc(C=Nn2c(-c3ccc(F)cc3)n[nH]c2=S)cc1 3.12%
O=C(CN1CCN(c2ccc(O)cc2)CC1)Nc1ccc(-c2ccccc2)cc1 5.1%
CN(C)S(=O)(=O)c1cccc(NC(=O)COC(=O)c2cc(=O)[nH]c(=O)[nH]2)c1 5.81%
C=CCOC/C=C/C#CCN(CC=C)Cc1ccc(OC)cc1OC 2.05%
CCCCNC(=O)C[C@@H]1C(=O)N(CCc2ccc(Cl)cc2)C2=CCCC[C@]21C(=O)OCC 1.96%
COCCCNC(=O)C1CC(=O)N(c2ccc(C)cc2)C1 (configuration not stated) -0.12%
COc1ccc(-c2ccc(CN3C(CC(C)C)C(=O)N(Cc4cn(CC5CCCCC5)nn4)CCS3(=O)=O)cc2)cn1 (configuration not stated) -1.63%
COc1ccc(Cn2cc(CN3[C@@H](CC(C)C)COc4cc(Br)ccc4S3(=O)=O)nn2)cc1 3.87%
Cc1ccc(S(=O)(=O)N2CCN(C(=O)Cc3sc(C)nc3-c3ccc(F)cc3)CC2)c(C)c1 -4.71%
C=CCN1C(=O)[C@@H](CC(=O)NCCCOCCCC)[C@]2(C(=O)OCC)CCCCC/C=C/12 -1.4%
O=[N+]([O-])c1cc(S(=O)(=O)N2CCCC2)ccc1NN=C1CCCC1 7.15%
CCOC(=O)Nc1ccc2c(c1)N(C(=O)CCCl)c1ccccc1[S@]2=O -0.45%
Cc1cc(=O)[nH]c(SCC(=O)Nc2ccc(F)cc2F)n1 0.36%
CC(c1ccc(N)cc1)c1cn(C)c2ccccc12 (configuration not stated) 0.79%
COc1ccc(-n2c(SCC(=O)Nc3ccc4c(c3)OCCO4)nnc2-c2ccc(Cl)cc2)cc1 2.18%
CCCC[C@H](C(=O)N(CC)c1ccccc1)[C@@H](O)c1ccc2ccccc2c1 2.96%
CN1C(=O)c2cc(NS(C)(=O)=O)ccc2OC[C@@H]2O[C@@H](CC(=O)NCc3ccc(-c4ccccc4)cc3)CC[C@H]21 -2.2%
CC(C)CCn1cnc2c1c(=O)n(CC(=O)NC(N)=O)c(=O)n2Cc1ccccc1 2.87%

inhibition, active:
O=C(Nc1ccccc1Cl)/C(Cl)=C(\Cl)S(=O)c1ccccc1 (configuration not stated) 12.4%
NC1=NN(c2cccc(C(=O)O)c2)C(=O)C1 18.9%
CCC(C)(C)c1ccc(Oc2ccc(NC(=O)COC(=O)C3=COCCO3)cc2)cc1 10.1%
COc1ccc(/C=C2\N=C3CCCN3C2=O)cc1 10.5%
O=C(O)c1ccc(Cn2c(=S)[nH]c3cc(Cl)ccc3c2=O)cc1 11%
Cc1ccc(N2CC(C(=O)NCCS(=O)(=O)N3CCN(c4ccccc4)CC3)CC2=O)cc1 (configuration not stated) 10.4%
CCc1c(C)n([O-])c2c([n+]1=O)CCCCC2 11%
NC1=CC(=O)C(=O)c2cccnc21 11.2%
Cc1ccc(C(=O)Nc2ccc(C)c(S(=O)(=O)N(C)C)c2)s1 12.1%
O=C(CN1CCN(C2CCCCC2)CC1)Nc1ccccc1N1CCCCC1 10.2%
O=S1(=O)c2ccc(Br)cc2OC[C@H](Cc2ccccc2)N1Cc1cn(Cc2ccccc2)nn1 10.2%
